Here are results for 38 compounds from PubChem BioAssay (NCI).

Several values for one entry are separate records, joined by “and”; a condition that tells them apart may be missing. Equal values may be shown once. About 83,000 compounds went through this panel and 20% of them were active in at least one assay; those are over-represented in the sample as a whole.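 Cell lines were cultured in 96-well plates, exposed to a single compound concentration, and assessed for percent growth 48 hours later.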 A number with no mark means an inactive call. Activity calls are given as the source filed them. Rule for the calls: active = growth percent below 10; inactive = the rest.

The subject of this test is MDA-MB-468 breast. Put plainly: NCI-60 one-dose screen, 48 h (100 = growth as untreated, 0 = no growth, -100 = all killed). The settings on record: 10 µM unless noted.
For the compound `C[C@@H]1O[C@@H](O[C@H]2C[C@@H](O)[C@]3(CO)C4C(CC[C@]3(O)C2)[C@@]2(O)CC[C@H](C3=CC(=O)OC3)[C@@]2(C)C[C@H]4O)[C@H](O)[C@H](O)[C@H]1O` (stereo partly drawn), the growth is -68.2% (active).

Regarding `CC1COC(=O)C1` (stereo not drawn), the growth was 106%.

Regarding `CC1(C)C(C(=O)c2cn(CCCCF)c3ccccc23)C1(C)C`, the growth is 103%.

Consider `O=C(NC1=NCC[Se]1)c1ccccc1O`, for which the growth was 93.1%.

Regarding `NC(N)=N/N=C\c1c[nH]c2ccc(Br)cc12`, the growth was -6.01% (active).

For the compound `C[N+]12CCC34C5=CC(=O)C(=O)C=C5[N+]5(C)C(=O)CC6OCC=C(C1)C(CC32)C6C45` (stereo not drawn), the growth is 99.9%.

`C=CCCCCCCCCC(=O)[O-].C=CCCCCCCCCC(=O)[O-].[Zn+2]`: the growth was 115%.

Consider `O=C(CC1(O)C(=O)N(Cc2ccccc2)c2ccc(Cl)cc21)c1ccc(C(=O)NCC2CCC3(CC2)OOC2(CCCCC2)OO3)cc1` (stereo not drawn), for which the growth is 6.64% (active).

As for `CC(=O)C1CCC2C3CC=C4CC(OC(=O)Cc5ccc(N(CCCl)CCCl)cc5)CCC4(C)C3CCC12C` (stereo not drawn), the growth is 94.7%.

In the case of `OCc1ccc2c(c1)OCO2`, the growth was 97.6%.

Take `Clc1ccc(N2COOC3(OOC2)C2CC4CC(C2)CC3C4)cc1`: the growth is 65.3%.

For `COC(=O)[C@@H](C)C[C@H](Cc1ccccc1)NC(=O)c1nc([C@@H](C[C@H](C(C)C)N(C)C(=O)[C@@H](NC(=O)[C@H]2C[C@H](O)CCN2C)C(C)C)OC(C)=O)sc1C(C)C`, the growth was -0.0807% (active).

Regarding `O=C1C=C(N2C3C4CCC(C4)C32)C(=O)C=C1c1ccccc1` (stereo not drawn), the growth is 16.9%.

Consider `c1ccc(CSC(c2ccccc2)c2ccccc2)cc1`, for which the growth was 124%.

For `O=C1NC(=O)C(=Cc2ccc(OCCCCC3CCCCC3)c(Cl)c2)C(=O)N1`, the growth was 101%.

`O=P1(N(CCCl)CCCl)NCCCO1` (stereo not drawn): the growth is 108%.

Take `CCCCCCCCCCOc1ccc(C(=O)Oc2ccc(CSP3(=O)OCC4OC(n5ccc(=O)[nH]c5=O)C(F)C4OP(=O)(O)OCC4OC(n5cnc6c(N)ncnc65)C(F)C4O3)cc2)cc1` (stereo not drawn): the growth is 115%.

On to `COc1ccc(/C=C\[N+](=O)[O-])cc1OC`, for which the growth is 53.6% and 11.6%.

`CCn1nccc1NC(=O)C(=O)c1cn(Cc2ccc(F)cc2)c2cccc(OC)c12`: the growth was 102%.

Turning to `CCCCCCCC[N+]12CN3CN(CN(C3)C1)C2`, the growth is 93.4%.

With `COC(=O)[C@@H](C)C[C@H](Cc1ccccc1)NC(=O)c1csc([C@@H](C[C@H](C(C)C)N(C)C(=O)C2(NC(=O)[C@H]3CCCCN3C)CCC2)OC(C)=O)n1`, the growth was 7.04% (active).

Turning to `CC(=O)C1C(=O)N(C)C(=O)N(C)C1=O`, the growth was 104%.

`CCOC(=O)C1C(C=C(C)C)C1(C)C` (stereo not drawn): the growth was 107%.

As to `N#C[Se]CCCNS(=O)(=O)C1CC2C=CC1C2` (stereo not drawn), the growth was -30% (active).

`C[As](=O)(O)c1ccc(C(=O)O)cc1`: the growth was 99.8%.

On to `CC(C)(C)N(Cc1ccccc1)N=O`, for which the growth was 93.2%.

Consider `O=C1NC(=O)C(O)(C2(O)C(=O)NC(=O)NC2=O)C(=O)N1`, for which the growth is 99.8%.

As for `Oc1c(CCl)cc(Cl)cc1CCl`, the growth was 113%.

Regarding `CC[C@]12C=CCN3CC[C@@]4(c5ccc(OC)cc5N(C)[C@H]4[C@@](O)(C(=O)OC)[C@@H]1OC(=O)CCCC[P+](c1ccccc1)(c1ccccc1)c1ccccc1)[C@@H]32`, the growth is -63.9% (active).

In the case of `CN1CC(=O)N(O)C1(C)c1cccnc1` (stereo not drawn), the growth was 94.8%.

On to `COc1ccc2c(c1)NC1=C(C(=O)OC1)C2c1cc(OC)c(OC)c(OC)c1` (stereo not drawn), for which the growth is -16.3% (active).

As to `CCN(CC)CCOC(=O)C(OC(C)C)(c1ccccc1)c1ccccc1`, the growth was 95.1%.

As for `Cc1c(O)c(CN(CCCl)CCCl)cc(CN(CCCl)CCCl)c1O`, the growth is 84.4%.

As for `CN1C2CCC1[C@@H](COC(=O)c1ccccc1)[C@@H](O)C2` (stereo partly drawn), the growth is 86.1%.

Consider `O=CC1(c2ccccc2)CCN(Cc2ccccc2)CC1`, for which the growth is 103%.

Consider `CC1(CF)NC(=O)NC1=O` (stereo not drawn), for which the growth is 113%.

As to `CNC12C3C4C1C1C2C3C41C(=O)N[C@H](C(=O)N(C)[C@H](C[C@@H](OC(C)=O)c1nc(C(=O)N[C@@H](Cc2ccccc2)C[C@H](C)C(=O)OC)cs1)C(C)C)C1CC1` (stereo partly drawn), the growth is -46.5% (active).

In the case of `O=NNc1ccccn1`, the growth is 78.5%.
